{
  "source": "PubChem BioAssay (NCI)",
  "note": "This is part of a sample that, as a whole, favours compounds with a hit. Of some 83,000 tested, about 20% had one in any assay.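 Single-dose data. Exposure time 48 hours. Values below 10 considered active.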 The source made the active and inactive calls.",
  "data": [
    {"test_system": "SNB-75 CNS", "assay": "NCI-60 one-dose screen, 48 h (100 = growth as untreated, 0 = no growth, -100 = all killed)", "details": "10 µM unless noted", "values": [
      {"molecule": "Cc1nn(-c2ccccc2)c2nc(C)n(-c3ccc(Br)cc3)c(=O)c12", "growth": "-6.84% (active)"},
      {"molecule": "CCOC(=O)C(CC)n1c(=O)c2cc(OC)c(OC)cc2c2cnc3[nH]ccc3c21", "note": "(stereo unspecified)", "growth": "45.3% (inactive)"},
      {"molecule": "CC(C)c1c(C(=O)Nc2ccccc2)c(-c2ccccc2)c(-c2ccc(F)cc2)n1CC[C@@H]1CC=CC(=O)O1", "growth": "-25% (active)"},
      {"molecule": "CC(=O)N1CC(Nc2ccc(OC(F)(F)F)cc2)=CC1=O", "growth": "9.15% (active)"},
      {"molecule": "Oc1ccccc1/C=N/Nc1ccc2ccccc2n1", "growth": "31.9% (inactive)"},
      {"molecule": "O=[N+]([O-])c1cccc(C2CC(c3ccccc3)=Nc3ccccc3S2)c1", "note": "(stereo unspecified)", "growth": "68.2% (inactive)"},
      {"molecule": "CCCCCC(=O)N(CCCC)CCCC", "growth": "86.5% (inactive)"},
      {"molecule": "CCCCCCCCCCCCCCCCNCCC[C@@H](C)[C@H]1CC[C@H]2[C@@H]3[C@H](OCCCN)C[C@@H]4C[C@H](OCCCN)CC[C@]4(C)[C@H]3C[C@H](OCCCN)[C@]12C", "growth": "-64.8% (active)"},
      {"molecule": "COc1ccc(-c2cc(NC(=O)Nc3ccc(O)cc3)no2)cc1", "growth": "62.6% (inactive)"},
      {"molecule": "O=C(O)C(O)C(O)C(=O)O.[NH-]C1CCCCC1[NH-].[Pt+2]", "note": "(stereo unspecified)", "growth": "80.8% (inactive)"},
      {"molecule": "CCCNc1nc(SC)nc(-c2cccc(N)c2)c1C#N", "growth": "54.5% (inactive)"},
      {"molecule": "CC(=O)OCC(=O)C1CCC=CC1OC(C)=O", "note": "(stereo unspecified)", "growth": "80.9% (inactive)"},
      {"molecule": "Nc1ccc(Nc2nccc(-c3ccc4ccccc4c3)n2)cc1", "growth": "39% (inactive)"},
      {"molecule": "O=S(=O)(Nc1ccc(Cl)cc1Cl)c1ccc(-c2cnc(C3CC3)o2)cc1", "growth": "5.51% (active)"},
      {"molecule": "O=C1/C(=C/c2ccc(Cl)cc2Cl)CN(S(=O)(=O)c2ccccc2)C/C1=C\\c1ccc(Cl)cc1Cl", "growth": "27.8% (inactive)"},
      {"molecule": "COc1ccc(-c2nc(Nc3cc(C)[nH]n3)c3ccccc3n2)cc1", "growth": "-33.5% (active)"},
      {"molecule": "COc1ccc(-c2csc(NC(=O)CN3CCN(c4cc5c(cc4F)c(=O)c(C(=O)O)cn5C4CC4)CC3)n2)cc1", "growth": "11.7% (inactive)"},
      {"molecule": "Cc1noc(C)c1-c1cc(O)cc(C(O)c2ccccc2)c1", "note": "(stereo unspecified)", "growth": "-13.2% (active)"},
      {"molecule": "COc1cc(OC)c(/C=C/S(=O)(=O)Cc2ccc(OC)c(N)n2)c(OC)c1", "growth": "40.5% (inactive)"},
      {"molecule": "Oc1ccc(Nc2nccc(-c3ccc4ccccc4c3)n2)cc1", "growth": "36% (inactive)"},
      {"molecule": "Cc1cc(Nc2nc(N3CCNCC3)nc3ccccc23)n[nH]1", "growth": "-16.6% (active)"},
      {"molecule": "CCCCCN(CCCCC)CCC[C@@H](C)[C@H]1CC[C@H]2[C@@H]3[C@H](OCCCN)C[C@@H]4C[C@H](OCCCN)CC[C@]4(C)[C@H]3C[C@H](OCCCN)[C@]12C", "growth": "70.6% (inactive)"},
      {"molecule": "C[C@@H]1CC[C@@H]2[C@@H]1[C@H](OC(=O)/C=C/c1ccccc1)[C@]1(c3ccccc3)C[C@@H](OC(=O)CO)[C@@]2(C)O1", "growth": "90.2% (inactive)"},
      {"molecule": "COc1ccc(C2CC(=O)Nc3c2c(C)nn3-c2nc3ccccc3[nH]2)cc1", "note": "(stereo unspecified)", "growth": "103% (inactive)"},
      {"molecule": "O=C(/C=C/c1ccc(B(O)O)cc1)/C=C/c1ccc(B(O)O)cc1", "growth": "72.4% (inactive)"},
      {"molecule": "CC[C@H](Nc1cc(C)nc(N)n1)c1nc2cccc(NCc3ccc(C(=O)NO)cc3)c2c(=O)n1-c1ccccc1", "growth": "15.7% (inactive)"},
      {"molecule": "Cc1ccc(S(=O)(=O)n2cc(-c3csc(-c4cn(C)c5ncccc45)n3)c3ccccc32)cc1", "growth": "45.8% (inactive)"},
      {"molecule": "CC/C=C\\C[C@H](O)C/C=C1/C(=O)C=C[C@@H]1C/C=C\\CCCC(N)=O", "growth": "69.3% (inactive)"},
      {"molecule": "Cc1cccc(NC(=O)c2sc3nc4c(cc3c2N)C(=O)CCC4)c1", "growth": "4.87% (active)"},
      {"molecule": "CC(=O)C1=C(O)C=C2Oc3c(C(=O)/C=C/c4ccccc4)c(O)c(C)c(O)c3[C@]2(C)C1=O", "growth": "87.1% (inactive)"},
      {"molecule": "O=C1NC(=O)C(CC(=O)n2c(-c3ccccc3)nc3ccccc32)C(=O)N1", "growth": "71.1% (inactive)"},
      {"molecule": "Oc1cccc(Nc2nccc(-c3ccc4ccccc4c3)n2)c1", "growth": "23.3% (inactive)"},
      {"molecule": "COc1c(Cl)cc(Cl)cc1Cl", "growth": "116% (inactive)"},
      {"molecule": "CC1(C)OCC2OC3(C(=O)O)OC(C)(C)OC3C2O1", "note": "(stereo unspecified)", "growth": "89.2% (inactive)"},
      {"molecule": "O=C(NC(Cc1ccccc1)C(=O)CCl)OCc1ccccc1", "note": "(stereo unspecified)", "growth": "83.7% (inactive)"},
      {"molecule": "O=C(N/N=C/c1ccc(O)cc1O)c1cccnc1", "growth": "37.7% (inactive)"},
      {"molecule": "O=c1c2cccc3c(NC4CCCCC4)ccc(c32)c2nc3ccccc3n12", "growth": "83% (inactive)"},
      {"molecule": "O=C1Nc2ccccc2/C1=C/C(=N/c1nnc(-c2ccccc2)s1)c1ccccc1", "growth": "78.7% (inactive)"}
    ]},
    {"test_system": "SNB-19 CNS", "assay": "NCI-60 one-dose screen, 48 h (100 = growth as untreated, 0 = no growth, -100 = all killed)", "details": "10 µM unless noted", "values": [
      {"molecule": "Cc1nn(-c2ccccc2)c2nc(C)n(-c3ccc(Br)cc3)c(=O)c12", "growth": "47.5% (inactive)"},
      {"molecule": "CCOC(=O)C(CC)n1c(=O)c2cc(OC)c(OC)cc2c2cnc3[nH]ccc3c21", "note": "(stereo unspecified)", "growth": "90.8% (inactive)"},
      {"molecule": "CC(C)c1c(C(=O)Nc2ccccc2)c(-c2ccccc2)c(-c2ccc(F)cc2)n1CC[C@@H]1CC=CC(=O)O1", "growth": "14.2% (inactive)"},
      {"molecule": "CC(=O)N1CC(Nc2ccc(OC(F)(F)F)cc2)=CC1=O", "growth": "42.3% (inactive)"},
      {"molecule": "Oc1ccccc1/C=N/Nc1ccc2ccccc2n1", "growth": "67.6% (inactive)"},
      {"molecule": "O=[N+]([O-])c1cccc(C2CC(c3ccccc3)=Nc3ccccc3S2)c1", "note": "(stereo unspecified)", "growth": "87.2% (inactive)"},
      {"molecule": "CCCCCC(=O)N(CCCC)CCCC", "growth": "92.9% (inactive)"},
      {"molecule": "CCCCCCCCCCCCCCCCNCCC[C@@H](C)[C@H]1CC[C@H]2[C@@H]3[C@H](OCCCN)C[C@@H]4C[C@H](OCCCN)CC[C@]4(C)[C@H]3C[C@H](OCCCN)[C@]12C", "growth": "-66.6% (active)"},
      {"molecule": "COc1ccc(-c2cc(NC(=O)Nc3ccc(O)cc3)no2)cc1", "growth": "91.5% (inactive)"},
      {"molecule": "O=C(O)C(O)C(O)C(=O)O.[NH-]C1CCCCC1[NH-].[Pt+2]", "note": "(stereo unspecified)", "growth": "101% (inactive)"},
      {"molecule": "CCCNc1nc(SC)nc(-c2cccc(N)c2)c1C#N", "growth": "91.6% (inactive)"},
      {"molecule": "CC(=O)OCC(=O)C1CCC=CC1OC(C)=O", "note": "(stereo unspecified)", "growth": "93.5% (inactive)"},
      {"molecule": "Nc1ccc(Nc2nccc(-c3ccc4ccccc4c3)n2)cc1", "growth": "62.9% (inactive)"},
      {"molecule": "O=S(=O)(Nc1ccc(Cl)cc1Cl)c1ccc(-c2cnc(C3CC3)o2)cc1", "growth": "43.6% (inactive)"},
      {"molecule": "O=C1/C(=C/c2ccc(Cl)cc2Cl)CN(S(=O)(=O)c2ccccc2)C/C1=C\\c1ccc(Cl)cc1Cl", "growth": "39.1% (inactive)"},
      {"molecule": "COc1ccc(-c2nc(Nc3cc(C)[nH]n3)c3ccccc3n2)cc1", "growth": "53.8% (inactive)"},
      {"molecule": "COc1ccc(-c2csc(NC(=O)CN3CCN(c4cc5c(cc4F)c(=O)c(C(=O)O)cn5C4CC4)CC3)n2)cc1", "growth": "16.4% (inactive)"},
      {"molecule": "Cc1noc(C)c1-c1cc(O)cc(C(O)c2ccccc2)c1", "note": "(stereo unspecified)", "growth": "52.7% (inactive)"},
      {"molecule": "COc1cc(OC)c(/C=C/S(=O)(=O)Cc2ccc(OC)c(N)n2)c(OC)c1", "growth": "35.8% (inactive)"},
      {"molecule": "Oc1ccc(Nc2nccc(-c3ccc4ccccc4c3)n2)cc1", "growth": "50.9% (inactive)"},
      {"molecule": "Cc1cc(Nc2nc(N3CCNCC3)nc3ccccc23)n[nH]1", "growth": "101% (inactive)"},
      {"molecule": "CCCCCN(CCCCC)CCC[C@@H](C)[C@H]1CC[C@H]2[C@@H]3[C@H](OCCCN)C[C@@H]4C[C@H](OCCCN)CC[C@]4(C)[C@H]3C[C@H](OCCCN)[C@]12C", "growth": "61% (inactive)"},
      {"molecule": "C[C@@H]1CC[C@@H]2[C@@H]1[C@H](OC(=O)/C=C/c1ccccc1)[C@]1(c3ccccc3)C[C@@H](OC(=O)CO)[C@@]2(C)O1", "growth": "96% (inactive)"},
      {"molecule": "COc1ccc(C2CC(=O)Nc3c2c(C)nn3-c2nc3ccccc3[nH]2)cc1", "note": "(stereo unspecified)", "growth": "113% (inactive)"},
      {"molecule": "O=C(/C=C/c1ccc(B(O)O)cc1)/C=C/c1ccc(B(O)O)cc1", "growth": "69% (inactive)"},
      {"molecule": "CC[C@H](Nc1cc(C)nc(N)n1)c1nc2cccc(NCc3ccc(C(=O)NO)cc3)c2c(=O)n1-c1ccccc1", "growth": "-40.3% (active)"},
      {"molecule": "Cc1ccc(S(=O)(=O)n2cc(-c3csc(-c4cn(C)c5ncccc45)n3)c3ccccc32)cc1", "growth": "85% (inactive)"},
      {"molecule": "CC/C=C\\C[C@H](O)C/C=C1/C(=O)C=C[C@@H]1C/C=C\\CCCC(N)=O", "growth": "26.9% (inactive)"},
      {"molecule": "Cc1cccc(NC(=O)c2sc3nc4c(cc3c2N)C(=O)CCC4)c1", "growth": "42.1% (inactive)"},
      {"molecule": "CC(=O)C1=C(O)C=C2Oc3c(C(=O)/C=C/c4ccccc4)c(O)c(C)c(O)c3[C@]2(C)C1=O", "growth": "21.6% (inactive)"},
      {"molecule": "O=C1NC(=O)C(CC(=O)n2c(-c3ccccc3)nc3ccccc32)C(=O)N1", "growth": "89.6% (inactive)"},
      {"molecule": "Oc1cccc(Nc2nccc(-c3ccc4ccccc4c3)n2)c1", "growth": "28.7% (inactive)"},
      {"molecule": "COc1c(Cl)cc(Cl)cc1Cl", "growth": "103% (inactive)"},
      {"molecule": "CC1(C)OCC2OC3(C(=O)O)OC(C)(C)OC3C2O1", "note": "(stereo unspecified)", "growth": "100% (inactive)"},
      {"molecule": "O=C(NC(Cc1ccccc1)C(=O)CCl)OCc1ccccc1", "note": "(stereo unspecified)", "growth": "82.2% (inactive)"},
      {"molecule": "O=C(N/N=C/c1ccc(O)cc1O)c1cccnc1", "growth": "70.5% (inactive)"},
      {"molecule": "O=c1c2cccc3c(NC4CCCCC4)ccc(c32)c2nc3ccccc3n12", "growth": "89.4% (inactive)"},
      {"molecule": "O=C1Nc2ccccc2/C1=C/C(=N/c1nnc(-c2ccccc2)s1)c1ccccc1", "growth": "103% (inactive)"}
    ]}
  ]
}
